Compound activity as filed in PubChem BioAssay.
GALK inhibitor = galactokinase (human) inhibition | P51570 | Purified GALK, Kinase-Glo residual ATP luminescence | Potency, µM (top dose mostly 57.5 µM), for the others: at the highest dose activity change, negative = inhibition, most hits filed as inhibitors | 270,000 compounds, 0.007% hits; further: on the % scale 0 is the no-effect control and ±100 the full control effect
Target sequence (P51570 whole entry, looked up): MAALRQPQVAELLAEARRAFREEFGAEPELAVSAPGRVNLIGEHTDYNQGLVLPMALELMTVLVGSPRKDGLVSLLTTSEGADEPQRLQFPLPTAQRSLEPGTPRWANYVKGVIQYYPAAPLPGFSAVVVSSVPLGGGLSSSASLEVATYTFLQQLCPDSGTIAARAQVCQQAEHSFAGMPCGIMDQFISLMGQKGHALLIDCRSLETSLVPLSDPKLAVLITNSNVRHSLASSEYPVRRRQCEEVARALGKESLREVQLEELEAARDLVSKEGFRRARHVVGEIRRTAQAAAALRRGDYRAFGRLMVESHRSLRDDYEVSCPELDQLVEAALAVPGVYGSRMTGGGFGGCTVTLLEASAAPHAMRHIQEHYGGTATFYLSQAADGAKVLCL
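The enzyme phosphorylates galactose (100 uM) using ATP (35 uM); inhibition is detected as higher residual ATP, quantified by bioluminescence after 1 h reaction at room temperature, pH 8.0.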
USP2a block = blocks human ubiquitin-specific protease USP2a; O75604; USP2 core, Ub-CHOP2 coupled fluorogenic reporter, 485/531; Potency, µM (highest dose often 38.3 µM), without a hit: top-dose activity change, negative = inhibition, actives largely listed as inhibitors; 330,000 compounds, 0.01% hits; AID 463254;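 further: plate controls were DMSO wells for no effect and full inhibition by NEM control for full effect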
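USP2 core (10nM final) preincubated 30min RT with compound in 20mM Tris-HCl pH 8.0, 2mM CaCl2, 2mM beta-mercaptoethanol, 0.05% CHAPS; 25nM Ub-CHOP2 plus 25nM reporter substrate added, fluorescence (Ex485/Em531) read after 60min.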
Eya2 phos inh = Eya2 (human) phosphatase inhibition | AID 488837 | 330,000 compounds, 0.006% hits | recombinant Eya2, OMFP fluorescence dephosphorylation (OMFP is methylfluorescein phosphate) | O00167 | Potency, µM (doses to about 76.9 µM), without a hit: at the top dose activity, negative = inhibition, hits mostly inhibitors; further: on the % scale 0 is the no-effect control and ±100 the full control effect
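Eya2 (0.2 uM) preincubated 10 min at ambient with compound, then OMFP substrate added at 50 uM; 10 min reaction in 50 mM HEPES pH 7.5, 50 mM NaCl, 5 uM MgCl2, 0.05% BSA, 1 mM DTT. Fluorescence read at Ex 485/Em 525 nm.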
ClpP mod = qHTS Assay for Activators of ClpP; ATP-dependent Clp protease proteolytic subunit (Bacillus subtilis (strain 168)), P80244; purified B. subtilis ClpP, FRET peptide cleavage, 20 min; Potency, µM (titrated, usually from 57.5 µM), for the others: top-dose activity change, negative = active; 340,000 compounds, 1.9% hits; active means well fitted falling curve with a large enough effect; inconclusive means small, poorly fitted or top-dose-only effect; inactive means no such curve, though single readings can be large or run the other way; further: the source files actives as falling curves though it sought activators and does not explain the sign; nearly all actives have a fitted effect of over 65% in size
Target sequence (P80244 whole entry, looked up): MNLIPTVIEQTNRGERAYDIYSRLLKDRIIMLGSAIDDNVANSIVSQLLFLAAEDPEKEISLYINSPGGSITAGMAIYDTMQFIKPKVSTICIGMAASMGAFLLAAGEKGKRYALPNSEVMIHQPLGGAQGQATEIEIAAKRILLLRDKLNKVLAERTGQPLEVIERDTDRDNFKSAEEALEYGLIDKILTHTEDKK
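ClpP 10 microg/mL final, pH 8 Tris/KCl buffer with BSA, glycerol, Tween-20; compound pinned in; FRET-FV substrate; RT 20 min; Ex320/Em430; ΔFRET vs ADEP 5.8 microM, DMSO, no enzyme.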
Active calls of the source: *; ! = not active in a repeat. The full list was thinned out, with hits kept by preference. Unless noted, the call rests on the fitted dose curve; in most records, active means well fitted inhibition curve with a large enough effect; inconclusive means small, poorly fitted or top-dose-only effect, or effect the other way; inactive means flat fitted curve, though single readings scatter. Potency means the concentration at half of the fitted maximal effect.

COC(=O)c1ccccc1NC(=O)c1cn(-c2ccc(C)c(C)c2)c(=O)c2ccccc12 was read as GALK inhibitor 1.4%, USP2a block 0.4%, Eya2 phos inh 5.4% and ClpP mod inconclusive.
Screening O=C(COc1ccccc1)Nc1ccccc1C(=O)NC1CC1 returned USP2a block 0.2%, Eya2 phos inh -22.0% and ClpP mod -0.7%.
Cc1ccc(CNC(=O)C(c2ccccc2)c2ccccc2)cc1 was read as GALK inhibitor 5.4%, USP2a block 1.6% and Eya2 phos inh -13.0%.
CCOC(=O)c1ccccc1NC(=O)c1cn(-c2ccc(C)c(C)c2)c(=O)c2ccccc12 was read as GALK inhibitor 0.7%, USP2a block 0.3%, Eya2 phos inh 1.0% and ClpP mod 12.6µM*.
Screening O=C(c1ccccc1-c1nc2ccccc2[nH]1)N1CCCCC1 returned GALK inhibitor 2.7%, USP2a block 2.9%, Eya2 phos inh -3.3% and ClpP mod 28.2µM*.
COc1ccc(Cl)cc1C(=O)NNC(=O)c1cccc(S(=O)(=O)N(C)C)c1 was read as GALK inhibitor -3.0%, USP2a block 1.4%, Eya2 phos inh 3.3% and ClpP mod -0.2%.
For CCCCn1c(=O)c(-c2ccccc2)c(O)c2ccccc21 the results were GALK inhibitor 6.0%, USP2a block 0.3%, Eya2 phos inh -3.9% and ClpP mod -25.6%.
For N#Cc1ccc(-c2ccc3c(c2)OCO3)nc1SCC(=O)OCc1ccccc1 the results were GALK inhibitor 0.1%, USP2a block 0.4%, Eya2 phos inh 11.0% and ClpP mod 2.51µM*.
COc1ccc2[nH]c(=O)c(CN(CCN(C)C)C(=O)NCc3ccccc3)cc2c1 was read as GALK inhibitor -0.3%, USP2a block 2.4%, Eya2 phos inh 3.6% and ClpP mod 25.1µM*.
For Oc1cc(-n2cccn2)c(O)cc1-n1cccn1 the results were GALK inhibitor 1.8%, USP2a block 2.6%, Eya2 phos inh 9.5% and ClpP mod 28.2µM*.
Screening CC(C)=CC(=O)Nc1ccccc1Br returned GALK inhibitor -1.6%, USP2a block 1.8%, Eya2 phos inh -27.6% and ClpP mod 1.26µM*.
`CC(=O)Nc1nc(-c2ccc3c(c2)OCO3)cs1` gave GALK inhibitor 5.8%, USP2a block 1.1%, Eya2 phos inh 11.2% and ClpP mod 2.0%.
For CCOc1cc(-c2c(C#N)c(=O)[nH]c3c2c(C)nn3-c2ccc(F)cc2)ccc1O the results were GALK inhibitor -3.3%, USP2a block 3.3%, Eya2 phos inh 2.2% and ClpP mod -17.4%.
For NC(=O)c1cccc(-c2ccnc3c2CC(C(=O)NCCc2ccccc2)O3)c1 (stereo not given) the results were ClpP mod -6.6%.
COc1cc(Nc2nc(SCc3cccc(Cl)c3)nc3ccccc23)cc(OC)c1 was read as ClpP mod 31.6µM*.
Cn1c(=O)[nH]c(=O)c2[nH]c(CO)nc21 was read as ClpP mod 1.2%.
For COc1cc(COc2ccc3c(C)c(Cc4ccccc4)c(=O)oc3c2)cc(OC)c1OC the results were GALK inhibitor 0.3%, USP2a block 2.2%, Eya2 phos inh -8.1% and ClpP mod -0.6%.
Screening FC(F)(F)c1ccccc1NC(=S)NN=C1CCCCCC1 returned GALK inhibitor 2.8%, USP2a block 2.9% and Eya2 phos inh 1.6%.
Screening COc1cccc(CNC(=O)c2ccc(-c3nc(CSc4ccccc4)c(C)o3)cc2)c1 returned ClpP mod -13.8%.
Screening CCOC(=O)c1oc2nc(C(C)C)c3c(c2c1N)CC(C)(C)OC3 returned GALK inhibitor 4.0%, USP2a block -0.8%, Eya2 phos inh -10.4% and ClpP mod inconclusive.
`O=C(OCC(=O)N1N=C(c2ccc(Cl)cc2)CC1c1ccco1)c1ccco1` (stereo not given) gave GALK inhibitor -6.1%, USP2a block -0.2% and Eya2 phos inh 2.7%.
Screening CCCC(=O)Nc1cc(-c2cn3cccnc3n2)ccc1OC returned GALK inhibitor -1.3%, USP2a block 3.3%, Eya2 phos inh 6.6% and ClpP mod inconclusive.
Screening Cc1ccc(Nc2ccccc2)cc1 returned GALK inhibitor -0.1%, USP2a block 1.2%, Eya2 phos inh 1.7% and ClpP mod -10.3%.
For CC1(C)C(=O)OC(C(=O)c2ccc(C(C)(C)C)cc2)C(C)(C)C1=O (stereo not given) the results were GALK inhibitor -3.4%, USP2a block 1.2%, Eya2 phos inh 5.5% and ClpP mod 31.6µM*.
C=CCNc1ncnc2c1[nH]c1ccc(Cl)cc12 was read as GALK inhibitor -0.5%, USP2a block 4.3%, Eya2 phos inh -12.2% and ClpP mod 28.2µM*.
For CN1CCN(c2nc(-c3cccnc3)nc3ccccc23)CC1 the results were GALK inhibitor 3.5%, USP2a block 0.3%, Eya2 phos inh -8.4% and ClpP mod 25.1µM*.
`CCOC(=O)c1c(-c2ccccc2)csc1NC(=O)c1nn(CC)cc1Br` gave GALK inhibitor 0.2%, USP2a block -0.3%, Eya2 phos inh -15.0% and ClpP mod 31.6µM*.
Screening CC(C)CC(NC(=O)c1ccc(Cl)cc1)C(=O)OCc1cc([N+](=O)[O-])cc2c1OCOC2 (stereo not given) returned GALK inhibitor 0.7%, USP2a block 0.0%, Eya2 phos inh -0.4% and ClpP mod 22.4µM*.
`Cc1ccc(N2CC(C(=O)N3CCC(C(=O)Nc4nnc(C(C)C)s4)CC3)CC2=O)cc1` (stereo not given) gave GALK inhibitor 5.7%, USP2a block -6.5% and Eya2 phos inh 0.7%.
For O=C(NC1CC(=O)N(c2ccccc2)C1)c1ccc(S(=O)(=O)N2CCOCC2)cc1 (stereo not given) the results were ClpP mod -2.1%.
COC(=O)CCC(=O)Nc1sc2c(c1C#N)CCCC2 was read as GALK inhibitor 5.0%, USP2a block inconclusive, Eya2 phos inh 2.9% and ClpP mod 28.2µM*.
`N#Cc1ccc(-c2ccc(OCC(=O)NCCc3ccccc3)cc2)cc1` gave GALK inhibitor 0.9%, USP2a block 5.8%, Eya2 phos inh -7.2% and ClpP mod 31.6µM*.
`Cc1cccc(C)c1OCC(=O)Nc1nnc(C2CCCO2)s1` (stereo not given) gave GALK inhibitor 0.9%, USP2a block 1.2%, Eya2 phos inh 6.8% and ClpP mod -14.3%.
Screening Cc1ccc(S(=O)(=O)CCC(=O)NCCN2C(=O)S/C(=C\c3ccccc3)C2=O)cc1 returned GALK inhibitor 2.8%, USP2a block -4.6%, Eya2 phos inh -0.3% and ClpP mod 2.1%.
For O=c1oc2c(O)c(O)cc3c(=O)oc4c(O)c(O)cc1c4c23 the results were USP2a block 1.12µM*, Eya2 phos inh 0.1% and ClpP mod -1.5%.
Screening O=C(Oc1ccc2ccccc2c1)c1ccccc1 returned GALK inhibitor 1.6%, USP2a block 6.2%, Eya2 phos inh 11.5% and ClpP mod -0.3%.
CC(C)C(=O)N1CCN(c2nc(-c3ccccc3)c3c(c2C#N)CCCC3)CC1 was read as GALK inhibitor 1.4%, USP2a block -1.7%, Eya2 phos inh -14.7% and ClpP mod 28.2µM*.
